Drawing on PubChem BioAssay AID757 (NMMLSC, 2007), this text covers GTP binding activity (% of control) for 53 molecules.

Molecules are shown by their SMILES. Screen size: about 190,000 compounds; about 520 (0.27%) were called active. Roughly 2% stayed inconclusive and do not appear here. What follows is part of a selection rich in actives, with near analogues and random picks from the rest. Values without a mark were called inactive.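 Rule for the calls: active = GTP binding activity at least 20 points away from the 100% control level, either lower or higher; inconclusive = compound flagged as likely green fluorescent, judged across all proteins; inactive = the rest.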

For the assay, the target named is Ras-related C3 botulinum toxin substrate 1 (Homo sapiens) (UniProt P63000). Nature of the assay: compounds altering fluorescent GTP loading on wildtype Rac1 – biochemical, GST-Rac1 beads, flow cytometry, multiplex, primary screen (AID 757). To be noted: at 10 µM, actives lie on both sides, 0 = cold GTP competed, 100 = untreated. For orientation: In flow cytometry, cells or beads pass a laser one at a time.
Turning to `Cc1ccc(N(C(=O)Cc2cccs2)C(C(=O)NCC2CCCO2)c2ccncc2)cc1` (stereo not drawn), the GTP binding activity (% of control) is 108%.

`O=C(NC1CCCCC1)C1CCCN(S(=O)(=O)c2ccc(Br)s2)C1` (stereo not drawn): the GTP binding activity (% of control) was 100%.

Consider `Cc1cc(NC(=O)CN2C(=O)NC(CCc3ccccc3)C2=O)no1` (stereo not drawn), for which the GTP binding activity (% of control) was 100%.

`CC1(C)OC(=O)C(=CNC(CO)C(=O)O)C(=O)O1` (stereo not drawn): the GTP binding activity (% of control) is 100%.

For `O=C(CNC(=O)c1cc(=O)[nH]c2ccccc12)Nc1ccc(F)c(F)c1`, the GTP binding activity (% of control) was 97%.

Consider `COc1cccc(NC(=O)c2ccc(S(=O)(=O)N(C)C)cc2)c1`, for which the GTP binding activity (% of control) was 104%.

In the case of `COc1ccc(C2(CNC(=O)C(c3ccccc3)c3ccccc3)CCOCC2)cc1OC`, the GTP binding activity (% of control) was 123% [activator] (active).

`CCCCCN1CC(O)=C(c2ccccc2)C1=N`: the GTP binding activity (% of control) was 104%.

As for `CC(C)OC(=O)Cn1nc(C(F)(F)F)c2c1CCCC2`, the GTP binding activity (% of control) was 93%.

Turning to `CC(=O)Nc1ccc(S(=O)(=O)NC2(C(F)(F)F)C(=O)NC(C)=C2C#N)cc1` (stereo not drawn), the GTP binding activity (% of control) is 105%.

On to `COc1cccc(CNC(=O)CCC2CCCN(C(=O)c3cc(C)[nH]n3)C2)c1` (stereo not drawn), for which the GTP binding activity (% of control) is 100%.

Regarding `COc1ccc(C2(CNC(=O)Cc3ccc(OC)c(OC)c3)CCCC2)cc1`, the GTP binding activity (% of control) was 97%.

Regarding `O=C(O)/C=C/c1cn(-c2ccccc2)nc1-c1cccs1`, the GTP binding activity (% of control) was 94%.

`COc1ccc(NC(=O)c2ccccc2[N+](=O)[O-])cc1OC`: the GTP binding activity (% of control) was 105%.

In the case of `Cc1ccc2c(=O)oc(N(C)C)nc2c1`, the GTP binding activity (% of control) is 94%.

As to `COc1cccc(CN(C)CC(=O)NCc2ccccc2Cl)c1OC`, the GTP binding activity (% of control) is 98%.

As to `COc1ccc(-n2c(O)c(C=NCC(c3ccco3)N3CCCC3)c3ccccc3c2=O)cc1OC` (stereo not drawn), the GTP binding activity (% of control) was 102%.

`COc1cc(/C=N/Nc2ccc(C)cc2)cc(Br)c1O`: the GTP binding activity (% of control) was 97%.

Turning to `Cc1ccc(OCC(=O)NC(C)c2ccccc2)c([N+](=O)[O-])n1` (stereo not drawn), the GTP binding activity (% of control) was 98%.

As for `Cc1cc(C)cc(C(=O)NCC(=O)OCC(=O)N2CCCCC2)c1`, the GTP binding activity (% of control) was 99%.

Regarding `Cc1ccc(NC(=O)CSc2nnc(CNC(=O)c3ccccc3F)o2)cc1`, the GTP binding activity (% of control) is 92%.

Consider `CC(NC(=O)COC(=O)c1ccc2c(c1)OCO2)c1ccccc1` (stereo not drawn), for which the GTP binding activity (% of control) was 101%.

For the molecule `Cc1nc(-c2ccccc2)sc1C(=O)/C=C/N(C)C`, the GTP binding activity (% of control) was 96%.

Take `O=C(NCC(=O)N(CC1CCCO1)C(C(=O)NC1CCCCC1)c1ccccc1)c1ccco1` (stereo not drawn): the GTP binding activity (% of control) was 103%.

With `Cc1nn(CC(=O)Nc2ccc3c(c2)OCO3)c(C)c1[N+](=O)[O-]`, the GTP binding activity (% of control) was 100%.

Take `CC(Oc1ccc(Br)cc1Br)C(=O)NC1CCCC1` (stereo not drawn): the GTP binding activity (% of control) was 96%.

As for `CCCNC(=S)N1CCCC(c2nc3ccccc3[nH]2)C1` (stereo not drawn), the GTP binding activity (% of control) is 97%.

For `CC1CCC(NC(=O)C2c3ccccc3C(=O)N2Cc2ccc3c(c2)OCO3)CC1` (stereo not drawn), the GTP binding activity (% of control) is 99%.

On to `COC(=O)C1=C(C)NC(=O)/C1=C/c1ccc(CNS(=O)(=O)c2ccc(C)cc2)o1`, for which the GTP binding activity (% of control) is 100%.

On to `N#Cc1ccc(CSc2nnc3ccccn23)cc1`, for which the GTP binding activity (% of control) was 104%.

Regarding `Oc1ccccc1N1CCN(C(=S)NCc2ccccc2)CC1`, the GTP binding activity (% of control) was 103%.

For `N/C(=N\OC(=O)c1ccc2c(c1)OCO2)c1ccc(Br)cc1`, the GTP binding activity (% of control) is 94%.

`O=C1c2oc3ccc(Br)cc3c(=O)c2C(c2cccc(F)c2)N1CCO` (stereo not drawn): the GTP binding activity (% of control) is 123% [activator] (active).

On to `Cn1c(=NC(=O)c2ccc3c(c2)OCCO3)sc2cc(S(C)(=O)=O)ccc21`, for which the GTP binding activity (% of control) is 100%.

With `O=C(CSc1ccsc1[N+](=O)[O-])N1CCCCC1`, the GTP binding activity (% of control) is 102%.

`COc1cc(C(=S)NCc2ccccc2)cc(Br)c1O`: the GTP binding activity (% of control) was 79% (active).

Take `COc1ccc(C)cc1NC(=S)Nc1ccccc1SC`: the GTP binding activity (% of control) was 100%.

For `O=C(NCCCN1CCOCC1)c1ccc(N2CCCC2)c([N+](=O)[O-])c1`, the GTP binding activity (% of control) is 99%.

Turning to `COc1cc(/C=N/NC(=S)Nc2cccnc2)cc(OC)c1O`, the GTP binding activity (% of control) is 77% (active).

Regarding `Cc1csc(CN(C)C(=O)CC2C(=O)NCCN2CC(C)(C)C)n1` (stereo not drawn), the GTP binding activity (% of control) is 98%.

For `Cc1noc(C)c1CCC(=O)O`, the GTP binding activity (% of control) was 97%.

Regarding `Nc1ccc(-c2sc(N)nc2-c2ccccc2)cc1`, the GTP binding activity (% of control) is 98%.

As to `O=C(Nc1cccc(CCc2ccccn2)c1)c1ccc(Cl)cc1`, the GTP binding activity (% of control) was 97%.

With `O=C(CSc1ccccc1F)NC1CCS(=O)(=O)C1` (stereo not drawn), the GTP binding activity (% of control) is 96%.

Regarding `COc1ccc(S(=O)(=O)N2CCOCC2)cc1C(=O)Nc1nc2ccccc2s1`, the GTP binding activity (% of control) is 75% (active).

Take `O=C(O)/C=C/c1cn(Cc2ccccc2)nc1-c1cccs1`: the GTP binding activity (% of control) was 157% [activator] (active).

Take `COc1ccc(NC(=O)N2CCCC(c3nc(-c4ccc(F)cc4)no3)C2)cc1` (stereo not drawn): the GTP binding activity (% of control) is 103%.

For `S=c1[nH]nc(/C=C/c2ccccc2)o1`, the GTP binding activity (% of control) is 93%.

Take `Cc1cc(C)c2c(NC(=O)C3CC3)nn(C)c2n1`: the GTP binding activity (% of control) is 98%.

For `Oc1ccccc1C=NC1CCCCC1N=Cc1ccccc1O` (stereo not drawn), the GTP binding activity (% of control) was 100%.

With `O=C(CSc1nn(-c2ccc(F)cc2)c(=S)s1)NC1CCS(=O)(=O)C1` (stereo not drawn), the GTP binding activity (% of control) is 104%.

In the case of `CC(C)NC(=O)c1ccc(Cl)cc1Cl`, the GTP binding activity (% of control) is 103%.

On to `O=C(NCCCN1CCOCC1)c1ccccc1NS(=O)(=O)c1ccc(Br)cc1`, for which the GTP binding activity (% of control) is 100%.
